For 11 compounds, Percent Effect results are on record in ChEMBL document CHEMBL3988442, “University of Dundee, Small-Polar-MMV Screening Library” (2021).

For some of these results: Results with a measured potency or affinity are listed apart.

Holding throughout (set-up): scale not given: direction of the effect not stated beside the values
Test [1] addresses Protein translocase subunit SecA (Escherichia coli (strain K12)) (UniProt P10408). The test is described as follows: Assay to Identify E. coli SecA ATPase Inhibitors. In kind it is functional. As to conditions: 30 µM.
Test [2] concerns the target T1, Ubiquitin-activating enzyme e1, putative (Leishmania donovani (strain BPK282A1)) (UniProt E9BSI1).
T1 sequence (whole entry): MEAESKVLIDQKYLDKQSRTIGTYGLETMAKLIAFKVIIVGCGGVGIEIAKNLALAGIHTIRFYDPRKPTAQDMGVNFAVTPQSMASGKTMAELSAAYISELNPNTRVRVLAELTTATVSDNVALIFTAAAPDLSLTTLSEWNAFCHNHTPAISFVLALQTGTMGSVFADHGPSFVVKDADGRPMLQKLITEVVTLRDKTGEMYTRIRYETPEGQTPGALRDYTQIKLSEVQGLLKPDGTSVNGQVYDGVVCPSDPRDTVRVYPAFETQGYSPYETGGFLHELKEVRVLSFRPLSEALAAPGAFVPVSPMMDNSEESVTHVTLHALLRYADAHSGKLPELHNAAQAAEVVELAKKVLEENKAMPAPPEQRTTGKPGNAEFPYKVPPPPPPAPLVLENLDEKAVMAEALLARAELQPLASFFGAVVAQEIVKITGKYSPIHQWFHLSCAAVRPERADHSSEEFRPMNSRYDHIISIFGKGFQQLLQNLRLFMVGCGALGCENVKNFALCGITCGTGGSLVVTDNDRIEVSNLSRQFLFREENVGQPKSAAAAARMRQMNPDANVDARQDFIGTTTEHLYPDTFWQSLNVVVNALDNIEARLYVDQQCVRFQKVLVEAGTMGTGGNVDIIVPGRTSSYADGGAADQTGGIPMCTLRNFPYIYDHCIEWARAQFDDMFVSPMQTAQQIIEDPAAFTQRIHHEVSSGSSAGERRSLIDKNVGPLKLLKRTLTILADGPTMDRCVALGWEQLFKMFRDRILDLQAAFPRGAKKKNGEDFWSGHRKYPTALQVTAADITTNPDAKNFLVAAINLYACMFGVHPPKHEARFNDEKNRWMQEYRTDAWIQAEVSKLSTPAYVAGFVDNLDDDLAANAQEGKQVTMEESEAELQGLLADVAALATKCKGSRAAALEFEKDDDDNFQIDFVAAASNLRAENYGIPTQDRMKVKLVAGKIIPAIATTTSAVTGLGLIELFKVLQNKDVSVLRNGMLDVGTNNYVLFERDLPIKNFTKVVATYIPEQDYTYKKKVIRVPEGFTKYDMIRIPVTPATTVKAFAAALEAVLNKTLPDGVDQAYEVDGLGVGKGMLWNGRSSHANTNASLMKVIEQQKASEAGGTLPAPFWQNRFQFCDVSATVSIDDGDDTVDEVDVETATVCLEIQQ
Briefly: Leishmania donovani Ubiquitin Activating Enzyme (LdE1). In kind it is functional. The following applies: 30 µM.

Test [3] addresses AMP-activated protein kinase, AMPK (Homo sapiens) (UniProt P54646+O43741+P54619+Q9UGJ0+Q9Y478+Q13131+Q9UGI9). The test is described as follows: AMP-dependent Kinase enzyme assay. An in vitro enzyme assay that detects ADP turnover that is directly proportional to AMPK activity. This uses naive AMPK that is activated during the assay with MK-8722. As to conditions: 30 µM. In kind it is functional.

The target in test [4] is Sialic acid-binding Ig-like lectin 9 (Homo sapiens) (UniProt Q9Y336). The test is described as follows: Hs-Siglec9 ALPHAscreen SOP 20170721. As to conditions: 10 µM.
Chain of Sialic acid-binding Ig-like lectin 9 (Homo sapiens) (Q9Y336 whole entry): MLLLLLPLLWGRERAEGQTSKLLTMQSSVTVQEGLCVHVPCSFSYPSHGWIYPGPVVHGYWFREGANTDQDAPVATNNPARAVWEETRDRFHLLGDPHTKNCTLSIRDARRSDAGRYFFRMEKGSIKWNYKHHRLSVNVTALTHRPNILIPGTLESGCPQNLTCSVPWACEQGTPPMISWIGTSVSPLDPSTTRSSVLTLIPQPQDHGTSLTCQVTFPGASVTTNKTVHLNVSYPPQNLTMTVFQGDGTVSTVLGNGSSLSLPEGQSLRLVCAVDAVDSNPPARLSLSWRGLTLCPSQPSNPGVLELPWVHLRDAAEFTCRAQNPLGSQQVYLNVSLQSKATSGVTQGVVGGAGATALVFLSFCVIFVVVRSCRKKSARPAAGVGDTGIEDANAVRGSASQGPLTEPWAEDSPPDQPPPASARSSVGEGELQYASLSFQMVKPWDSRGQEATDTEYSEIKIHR
Test [5] has as its system Trypanosoma cruzi. The test is described as follows: Trypanosoma cruzi phosphomannomutase and mannose-1-phosphate guanylyltransferase assay. The following applies: 10 µM. In kind it is functional.
Test [6] has as its target T2, Arginase-2, mitochondrial (Homo sapiens) (UniProt P78540).
T2 sequence (whole entry): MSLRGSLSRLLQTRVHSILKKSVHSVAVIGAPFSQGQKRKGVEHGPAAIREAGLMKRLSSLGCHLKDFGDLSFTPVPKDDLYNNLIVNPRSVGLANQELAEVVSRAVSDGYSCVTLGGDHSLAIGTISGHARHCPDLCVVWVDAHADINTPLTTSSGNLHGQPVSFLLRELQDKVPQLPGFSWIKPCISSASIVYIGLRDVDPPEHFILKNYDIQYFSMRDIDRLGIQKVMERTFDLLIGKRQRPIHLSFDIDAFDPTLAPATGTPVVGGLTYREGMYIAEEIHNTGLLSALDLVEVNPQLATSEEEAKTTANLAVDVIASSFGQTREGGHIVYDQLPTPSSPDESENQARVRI
Briefly: in vitro enzyme assay to detect the production of urea directly proportional to the activity of Arginase II. Note: in the data most compounds retested in dose-response had high values. It counts as functional. The following applies: 33.3 µM.

Test [7] has as its target T3, Proteasome subunit beta (Trypanosoma cruzi) (UniProt O96673).
T3 sequence (whole entry): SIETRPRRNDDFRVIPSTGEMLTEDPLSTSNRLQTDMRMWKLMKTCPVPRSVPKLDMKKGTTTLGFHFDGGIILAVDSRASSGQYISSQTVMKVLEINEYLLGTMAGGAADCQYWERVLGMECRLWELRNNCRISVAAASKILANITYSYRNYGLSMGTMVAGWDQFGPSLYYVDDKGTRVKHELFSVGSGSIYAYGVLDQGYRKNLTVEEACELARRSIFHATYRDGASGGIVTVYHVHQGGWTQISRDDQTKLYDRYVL
The test is described as follows: Trypanosoma cruzi proteasome chymotrypsin-like activity (TcProtChymo) assay. Note: in the data most compounds retested in dose-response had high values. It counts as functional. As to conditions: 9.37 µM.

The species named for test [8] is Homo sapiens. The test is described as follows: To identify inhibition of the IFN signalling (Jak-Stat) pathway via expression of an eGFP reporter gene under the control of an IFN-stimulated response element (ISRE) containing MxA promoter. It counts as functional. The following applies: 30 µM.
Test [9] deals with T4, Tyrosyl-tRNA synthetase, putative (Trypanosoma cruzi (strain CL Brener)) (UniProt Q4DSP6).
T4 sequence (whole entry): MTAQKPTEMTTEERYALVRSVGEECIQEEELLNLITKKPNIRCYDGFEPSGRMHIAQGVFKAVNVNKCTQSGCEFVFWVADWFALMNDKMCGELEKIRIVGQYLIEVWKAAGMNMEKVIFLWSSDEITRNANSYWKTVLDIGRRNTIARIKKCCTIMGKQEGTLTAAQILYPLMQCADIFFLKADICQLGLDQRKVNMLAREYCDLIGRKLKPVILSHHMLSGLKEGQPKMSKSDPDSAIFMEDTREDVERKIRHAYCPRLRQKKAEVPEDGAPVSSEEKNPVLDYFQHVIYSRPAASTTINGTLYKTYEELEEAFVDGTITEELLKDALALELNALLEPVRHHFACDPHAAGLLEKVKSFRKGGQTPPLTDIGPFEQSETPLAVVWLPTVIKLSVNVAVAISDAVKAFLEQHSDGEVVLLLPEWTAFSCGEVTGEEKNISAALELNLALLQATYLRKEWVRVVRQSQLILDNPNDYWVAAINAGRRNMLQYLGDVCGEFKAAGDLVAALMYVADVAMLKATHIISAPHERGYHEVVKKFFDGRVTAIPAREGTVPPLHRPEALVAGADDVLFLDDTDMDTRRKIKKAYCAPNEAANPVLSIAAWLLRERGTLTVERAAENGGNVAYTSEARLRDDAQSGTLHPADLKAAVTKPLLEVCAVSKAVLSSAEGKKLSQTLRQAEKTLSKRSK
Briefly: Trypanosoma cruzi tyrosyl tRNA synthetase (TcYRS) _High Tyrosine SOP. Note: in the data most compounds retested in dose-response had high values. The following applies: 30 µM. In kind it is functional.

Test [10] has as its target T4, Tyrosyl-tRNA synthetase, putative (Trypanosoma cruzi (strain CL Brener)). The test is described as follows: Trypanosoma cruzi tyrosyl tRNA synthetase (TcYRS) SOP. It counts as functional. The following applies: 30 µM.
Test [11] concerns the target Chromo domain-containing protein 1 (Saccharomyces cerevisiae (strain ATCC 204508 / S288c) (Baker's yeast)) (UniProt P32657). Briefly: ScCHD-1 Enzyme Inhibition Assay. Note: in the data most compounds retested in dose-response had high values. In kind it is functional. As to conditions: 30 µM.

Chain of Protein translocase subunit SecA (Escherichia coli (strain K12)) (P10408 whole entry): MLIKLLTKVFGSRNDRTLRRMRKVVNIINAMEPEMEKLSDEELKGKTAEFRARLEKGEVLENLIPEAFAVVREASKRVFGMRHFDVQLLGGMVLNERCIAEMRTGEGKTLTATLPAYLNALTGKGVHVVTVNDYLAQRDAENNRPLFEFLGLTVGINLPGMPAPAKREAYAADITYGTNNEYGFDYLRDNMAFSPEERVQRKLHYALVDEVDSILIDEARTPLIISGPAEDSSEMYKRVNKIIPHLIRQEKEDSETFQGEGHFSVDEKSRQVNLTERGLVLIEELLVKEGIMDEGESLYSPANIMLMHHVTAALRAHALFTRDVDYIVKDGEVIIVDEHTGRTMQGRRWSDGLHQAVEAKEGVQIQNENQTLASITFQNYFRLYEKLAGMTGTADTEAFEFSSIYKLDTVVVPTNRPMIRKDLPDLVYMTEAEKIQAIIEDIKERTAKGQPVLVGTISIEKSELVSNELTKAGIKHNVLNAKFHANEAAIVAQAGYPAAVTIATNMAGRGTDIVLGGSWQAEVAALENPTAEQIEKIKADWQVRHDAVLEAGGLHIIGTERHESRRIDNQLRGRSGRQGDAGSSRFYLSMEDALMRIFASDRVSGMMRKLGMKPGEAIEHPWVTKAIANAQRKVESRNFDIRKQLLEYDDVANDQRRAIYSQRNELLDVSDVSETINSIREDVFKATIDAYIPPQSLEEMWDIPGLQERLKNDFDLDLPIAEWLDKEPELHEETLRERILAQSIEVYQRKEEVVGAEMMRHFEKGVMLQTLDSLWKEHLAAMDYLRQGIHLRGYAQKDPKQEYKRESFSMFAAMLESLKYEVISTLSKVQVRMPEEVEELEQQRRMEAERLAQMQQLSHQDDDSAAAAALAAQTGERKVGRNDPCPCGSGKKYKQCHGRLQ
Chain of Chromo domain-containing protein 1 (Saccharomyces cerevisiae (strain ATCC 204508 / S288c) (Baker's yeast)) (P32657 whole entry, the tested form may be a part): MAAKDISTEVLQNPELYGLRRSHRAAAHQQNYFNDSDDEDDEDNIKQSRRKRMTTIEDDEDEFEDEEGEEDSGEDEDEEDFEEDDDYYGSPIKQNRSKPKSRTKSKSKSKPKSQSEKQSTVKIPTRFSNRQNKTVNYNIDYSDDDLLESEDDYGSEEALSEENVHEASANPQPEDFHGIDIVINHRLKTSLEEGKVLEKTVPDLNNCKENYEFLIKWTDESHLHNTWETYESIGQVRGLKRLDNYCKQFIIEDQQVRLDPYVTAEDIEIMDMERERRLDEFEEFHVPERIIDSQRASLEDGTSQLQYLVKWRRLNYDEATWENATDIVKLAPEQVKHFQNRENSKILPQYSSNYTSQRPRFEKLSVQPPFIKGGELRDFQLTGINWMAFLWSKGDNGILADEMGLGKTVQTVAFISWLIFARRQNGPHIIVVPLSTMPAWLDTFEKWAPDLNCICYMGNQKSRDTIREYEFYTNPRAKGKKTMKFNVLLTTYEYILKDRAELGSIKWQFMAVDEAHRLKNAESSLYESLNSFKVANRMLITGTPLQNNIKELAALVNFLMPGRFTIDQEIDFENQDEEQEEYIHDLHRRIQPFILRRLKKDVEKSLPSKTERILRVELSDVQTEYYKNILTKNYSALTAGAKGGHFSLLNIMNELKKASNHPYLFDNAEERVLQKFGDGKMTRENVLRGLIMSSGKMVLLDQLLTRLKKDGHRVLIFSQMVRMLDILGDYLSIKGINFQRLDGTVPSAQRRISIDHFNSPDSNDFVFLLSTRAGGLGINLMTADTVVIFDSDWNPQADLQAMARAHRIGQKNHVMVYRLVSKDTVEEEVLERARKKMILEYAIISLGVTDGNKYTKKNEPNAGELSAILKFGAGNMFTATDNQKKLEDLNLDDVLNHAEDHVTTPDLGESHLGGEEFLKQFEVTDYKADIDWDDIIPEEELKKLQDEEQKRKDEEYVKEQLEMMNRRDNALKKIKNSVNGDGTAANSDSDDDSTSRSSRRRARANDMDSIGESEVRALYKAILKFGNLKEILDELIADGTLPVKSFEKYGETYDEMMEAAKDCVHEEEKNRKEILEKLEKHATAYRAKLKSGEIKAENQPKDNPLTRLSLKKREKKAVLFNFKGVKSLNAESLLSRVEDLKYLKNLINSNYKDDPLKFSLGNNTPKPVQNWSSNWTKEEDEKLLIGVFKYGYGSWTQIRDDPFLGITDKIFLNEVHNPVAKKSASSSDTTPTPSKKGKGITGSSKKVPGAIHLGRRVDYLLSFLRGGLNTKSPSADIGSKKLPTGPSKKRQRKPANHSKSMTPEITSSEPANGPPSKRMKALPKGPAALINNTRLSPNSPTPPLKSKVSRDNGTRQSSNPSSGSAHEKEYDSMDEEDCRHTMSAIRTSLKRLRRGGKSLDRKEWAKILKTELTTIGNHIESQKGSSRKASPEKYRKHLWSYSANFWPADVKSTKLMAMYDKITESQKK

Consider `Cn1cc(C2COC3(CCN(C(=O)c4ccc(F)cc4)CC3)C2)cn1` (stereo unspecified), for which the Percent Effect in test [1] is -3.35%; in test [2], 8.11%; in test [3], 6.34%; in [4] it was -3.51%; in test [5], -2.25%; in [6] it was 7.33%. Besides, the Percent Effect in test [7] is 19.9%; in test [8], -15%; in [9], 2.16%; in [10] it was 17.9%; in test [11], 2.2%.
As to `Cc1cccc(CN2CCc3c(nc(N4CCC(C)CC4)[nH]c3=O)C2)n1`, the Percent Effect in [1] was -4.27%; in test [2], 4.05%; in test [3] it was 14.3%; in test [4], 2.26%; in [5], 4.15%; in test [6], -0.696%. For the same compound, the Percent Effect is 5.3% in test [7]; -12.8% in test [8]; 8.6% in test [9]; 14.3% in test [10]; -8.43% in [11].
In the case of `CCc1nc(C2CCCN2CC(=O)Nc2c(C)n[nH]c2C)no1` (stereo unspecified), the Percent Effect in [1] is 1.31%; in [2] it was -2.6%; in [3] it was -3.26%; in test [4] it was 6.7%; in test [5] it was -5.62%; in test [6] it was 5.34%. Also, the Percent Effect in test [7] is 3.38%; in [8], 16.5%; in test [9], 1.94%; in [10], 7.32%; in test [11] it was -0.363%.
As for `O=C(CO)N1C[C@H]2CC[C@@H]1CN(C1Cc3ccccc3C1)C2`, the Percent Effect was -5.84% in test [1]; 5.41% in [2]; -17.8% in test [3]; -1.59% in test [4]; -1.86% in [5]; 1.74% in test [6]. The Percent Effect in test [7] is 5.75%; in [8], 3.96%; in [9] it was 1.07%; in test [10] it was 8.64%; in test [11], -4.67%.
Consider `COCC1c2nnn(CC3CC3)c2CCN1C(=O)c1ccnnc1` (stereo unspecified), for which the Percent Effect in test [1] is -5.05%; in [2], 21.6%; in test [3] it was -7.32%; in test [4], 32.8%; in test [5], 3.81%; in test [6], 3.23%. The Percent Effect is 3.86% in test [7]; -2.31% in [8]; 6.45% in test [9]; 13.6% in [10]; -10.1% in test [11].
Consider `Cc1occc1C(=O)N1CCC2(CC1)CC(c1cccnc1)C(=O)N2C` (stereo unspecified), for which the Percent Effect in [1] was -1.69%; in test [2], 10.7%; in test [3], -2.33%; in test [4], 5.45%; in test [5], -1.74%; in test [6], -19.9%. For the same compound, the Percent Effect is 5.64% in test [7]; -9.07% in test [8]; 2.08% in test [9]; 12.5% in test [10]; -5.44% in test [11].
Regarding `Cc1nc(N2CCOCC2)nc2c1CCN(C(=O)NC1CCCC1)CC2`, the Percent Effect is -0.181% in [1]; 6.67% in test [2]; -1.67% in [3]; -6.84% in test [4]; -11% in test [5]; -6.16% in test [6]. Besides, the Percent Effect in [7] was 19.2%; in test [8] it was 0.0839%; in test [9] it was -2.12%; in [10], 0%; in test [11], -10.6%.
In the case of `CNC(=O)N1CCc2cc(C(=O)N(C)C)c(NCC3CC3)nc2CC1`, the Percent Effect is -4.82% in [1]; 8.11% in test [2]; -2.71% in test [3]; 2.07% in test [4]; -4.4% in test [5]; -0.248% in [6]. Moreover, the Percent Effect in test [7] was 10.7%; in test [8] it was 18.6%; in test [9], 6.45%; in [10] it was 16.1%; in test [11] it was -1.72%.
Consider `COc1ccc(OCCNCCn2cccn2)cc1`, for which the Percent Effect in [1] was 1.21%; in [2] it was 1.27%; in test [3], -2.53%; in test [4] it was 10.8%; in test [5], -1.95%; in [6], 7.1%. Further, the Percent Effect in test [7] is 6.69%; in test [8], 6.41%; in test [9], -1.04%; in test [10], 2.53%; in test [11], -1.82%.
With `O=C1COc2ccc(C(=O)NS(=O)(=O)c3ccc(F)cc3F)cc2N1`, the Percent Effect in test [1] is -2.51%; in [2] it was -7.89%; in test [3] it was 6.3%; in [4] it was -2.06%; in test [5], 2.15%; in test [6], -4.32%. Moreover, the Percent Effect is -1.78% in test [7]; -9.03% in [8]; 4.43% in test [9]; 3.7% in [10]; 6.46% in test [11].
With `CC(C)Cc1noc(CN2CCOCC2)n1`, the Percent Effect is -1.04% in test [1]; 7.89% in [2]; -1.16% in [3]; 2.11% in test [4]; 2.07% in [5]; 1.15% in [6]. Moreover, the Percent Effect in test [7] was 15.7%; in [8] it was -19.8%; in [9] it was 5.39%; in test [10], 12.2%; in test [11] it was -7.16%.
